In PubChem BioAssay (NCI):
The panel holds about 83,000 compounds, 20% with a hit somewhere; the sample as a whole holds those more often.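 Negative percent growth values reflect cell death: -40 means 40% of the cells present at the start died, and -100 means all died.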 Values without a mark were called inactive. Active and inactive are the calls of the source. The calls were made as follows: active = growth percent below 10; inactive = the rest.

Key:
Experiment in all cases: NCI-60 one-dose screen, 48 h (100 = growth as untreated, 0 = no growth, -100 = all killed)
NCI-H23 lung = conditions: 10 µM unless noted
NCI-H226 lung = conditions: 10 µM unless noted
NCI-H322M lung = conditions: 10 µM unless noted
HOP-62 NSCLC = conditions: 10 µM unless noted
NCI-H460 lung = conditions: 10 µM unless noted
HOP-92 NSCLC = conditions: 10 µM unless noted
NCI-H522 lung = conditions: 10 µM unless noted
A549/ATCC NSCLC = conditions: 10 µM unless noted
786-0 renal = conditions: 10 µM unless noted
COLO 205 colon = conditions: 10 µM unless noted
DU-145 prostate = conditions: 10 µM unless noted
K-562 leukemia = conditions: 10 µM unless noted
MALME-3M melanoma = conditions: 10 µM unless noted
RXF 393 renal = conditions: 10 µM unless noted
SF-268 CNS = conditions: 10 µM unless noted
SF-295 CNS = conditions: 10 µM unless noted
SF-539 CNS = conditions: 10 µM unless noted
UACC-257 melanoma = conditions: 10 µM
M14 melanoma = conditions: 10 µM unless noted
MDA-MB-231 breast = conditions: 10 µM unless noted

Row | Structure (SMILES) | growth (NCI-H23 lung) | growth (NCI-H226 lung) | growth (NCI-H322M lung) | growth (HOP-62 NSCLC) | growth (NCI-H460 lung) | growth (HOP-92 NSCLC) | growth (NCI-H522 lung) | growth (A549/ATCC NSCLC) | growth (786-0 renal) | growth (COLO 205 colon) | growth (DU-145 prostate) | growth (K-562 leukemia) | growth (MALME-3M melanoma) | growth (RXF 393 renal) | growth (SF-268 CNS) | growth (SF-295 CNS) | growth (SF-539 CNS) | growth (UACC-257 melanoma) | growth (M14 melanoma) | growth (MDA-MB-231 breast)
1 | O=C(CC(O)c1ccncc1)c1ccccc1 (stereo unspecified) | -18.6% (active) | 9.03% (active) | -8.53% (active) | 22.9% | 102% | 10.2% | -36.6% (active) | 15.5% | 9.96% (active) | -54.7% (active) | 3.98% (active) | 57.9% | 91.9% | -69.4% (active) | 74.9% | 51.8% | 8.03% (active) | 83.1% | 90.8% | 
2 | COc1ccc(C2=NN(c3ccc(S(N)(=O)=O)cc3)C(c3cn(-c4ccccc4)nc3-c3ccc(Cl)cc3)C2)cc1 (stereo unspecified) | 93.9% | 101% | 94.4% | 95.3% | 89% | 110% | 71.1% | 74.6% | 105% | 93.7% | 95.2% | 66.9% |  | 97.3% | 85.6% | 93.1% | 102% | 95.4% | 83.9% | 93.5%
3 | CN=S(=O)(NC(=O)c1ccc(Cl)cc1Cl)c1ccc(Br)s1 (stereo unspecified) | 104% | 93.8% | 113% | 105% | 98.6% | 65.9% | 102% | 89.5% | 105% | 121% | 111% | 104% |  | 103% | 109% | 101% | 97% | 92.5% | 106% | 104%
4 | CC(=O)Nc1ccc(S(=O)(=O)N2C(=O)CCC2C(=O)Nc2ccc(Br)cc2)cc1 (stereo unspecified) | 21.9% | 50.2% | 31.8% | 45.6% | 21.2% | 11.8% | -7.58% (active) | 22.3% | 57.8% | 6.33% (active) | 44.2% | 0.475% (active) |  | 57.4% | 47.6% | 13.1% | 42.1% | 30.4% | 36.9% | 34.4%
5 | NC(C(=O)O)C(O)c1ccc(OCc2ccccc2)c(OCc2ccccc2)c1 (stereo unspecified) | 96.3% | 99.2% | 109% | 88.7% | 108% | 73.8% | 93.5% | 93.4% | 98.7% | 106% | 107% | 95.6% | 114% | 100% | 97.4% | 97.8% | 97.2% |  | 97.4% | 
6 | CC1=NN2C(=NC3=C(CCC/C3=C\c3ccc(Cl)cc3)C2c2ccc(Cl)cc2)S1 (stereo unspecified) | 97.8% | 101% | 104% | 115% | 101% | 77.9% | 83.3% | 87% | 97.2% | 109% | 101% | 100% |  | 106% | 98.6% | 102% | 102% | 106% | 92.3% | 109%
7 | CCN(CC)c1cc(/C=C/c2ccc(OC)c(OC)c2)nc2cc(F)c(F)cc12 | -2.87% (active) | 24.6% | 90.9% | -78.8% (active) | 84.9% | -53.2% (active) | 33.9% | 64.8% | -18.7% (active) | 105% | 71.8% |  | 4.61% (active) | -58.7% (active) | 7.33% (active) | -66% (active) | 4.7% (active) | 87.7% | 74.6% | 8.74% (active)
8 | CC(=O)Nc1ccc(S(=O)(=O)N2C(=O)CCC2C(=O)Nc2ccccc2)cc1 (stereo unspecified) | 38.5% | 46.9% | 38% | 30.3% | 15.1% | -5.79% (active) | 27.5% | 21.3% | 26.2% | 12.1% | 50.2% | 11.8% |  | 57.7% | 61.9% | 1.91% (active) | -22% (active) | 33.7% | 10.3% | 25.6%
